# From PubChem BioAssay (NCATS)
# Where “and” joins values, the source holds several entries; their conditions need not be identical. Equal entries are not always repeated. Inconclusive results are not listed. Where a call stands in place of a potency, no number is given. Calls of active or inactive are those of the source. Unless noted, calls come from the whole dose curve; as a rule, active = well fitted curve in the direction sought with a large enough effect; inconclusive = small, poorly fitted or top-dose-only effect, or another doubt; inactive = no such curve, though single readings can be large; an effect the other way counts as inactive or inconclusive.
# How the values were obtained:
# [1] = Cell Viability - H-4-II-E (AID 543);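 note: cells exposed to compound for 40 hours; nearly all actives have a fitted effect of over 35% in size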; note: potency is the fitted concentration of half-maximal effect
# In short: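 CellTiter-Glo luminescence (intracellular ATP) measured after 40 h compound exposure at 37 °C in H-4-II-E rat hepatoma cells seeded at 1500/well. Values are AC50s fitted with the standard Hill equation.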
# [2] = Cell Viability - LYMP2-001 (AID 921); note: nearly all actives have a fitted effect of over 70% in size; note: potency is the fitted concentration of half-maximal effect
# In short: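 A lymphoblastoid cell line of human origin was treated with library compounds across a concentration series for 24 hours, and viable cell number was estimated from ATP-driven luciferase light output. Hill modeling gave AC50.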
# [3] = Cell Viability - LYMP1-003 - Assay at 40 hr (AID 964); note: nearly all actives have a fitted effect of over 60% in size; note: potency is the fitted concentration of half-maximal effect
# In short: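 Viability is taken as cellular ATP, read by CellTiter-Glo luminescence after 40 h of compound exposure at 37 C. Cells: human lymphoblastoid line LYMP1-003 at 2500/well; AC50 values derived by Hill-equation fitting of concentration-response data.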
# [4] = Cell Viability - LYMP2-004 (AID 966); note: nearly all actives have a fitted effect of over 65% in size; note: potency is the fitted concentration of half-maximal effect
# In short: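 AC50 values come from Hill modelling of concentration-dependent loss of intracellular ATP, measured by CellTiter-Glo luminescence. Human LYMP2-004 lymphoblastoid cells (2500/well) were exposed to compound for 24 h at 37 C.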
# [5] = Cell Viability - LYMP2-005 (AID 967); note: potency is the fitted concentration of half-maximal effect
# In short: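 Luciferase-based ATP quantitation served as the viability measure in human lymphoblastoid LYMP2-005 cells exposed to test compounds for 24 h at 37 C in complete culture medium. Potency (AC50) was obtained by fitting concentration-response curves with the Hill equation.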
# [6] = Cell Viability - LYMP2-009 (AID 968); note: nearly all actives have a fitted effect of over 55% in size; note: potency is the fitted concentration of half-maximal effect
# [7] = Cell Viability - LYMP2-017 (AID 972); note: nearly all actives have a fitted effect of over 55% in size; note: potency is the fitted concentration of half-maximal effect
# In short: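 CellTiter-Glo luminescence (cellular ATP, 30 min RT) measured cytotoxicity after 24 hr compound treatment at 37 C. Cells were a human lymphoblastoid line, LYMP2-017, plated at 2500/well and incubated 5 hr first; concentration-response fitted with Hill equation for AC50.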
# [8] = Cell Viability - LYMP2-019 (AID 973); note: nearly all actives have a fitted effect of over 55% in size; note: potency is the fitted concentration of half-maximal effect
# In short: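 AC50 values come from Hill-equation fits of luminescent intracellular ATP (CellTiter-Glo, 30 min, room temperature) following 24 h compound exposure at 37 C. Cells: LYMP2-019 lymphoblastoid line, 2500 per well, in complete culture medium.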
# [9] = Cell Viability - LYMP2-002 (AID 977); note: series mostly up to about 92 µM
# In short: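 In this qHTS viability screen, 2500 human lymphoblastoid cells per well receive compound for 24 hr at 37 C, and luciferase-based ATP luminescence gives the viability signal. Tetraoctylammonium bromide serves as positive control.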
# [10] = Cell Viability - LYMP2-006 (AID 978); note: nearly all actives have a fitted effect of over 60% in size; note: potency is the fitted concentration of half-maximal effect
# In short: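 In this cytotoxicity screen, the human lymphoblastoid line grew in complete medium with test compounds for 24 hr at 37 C. Cellular ATP served as the viability signal.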
# [11] = Cell Viability - LYMP2-020 (AID 986); note: nearly all actives have a fitted effect of over 55% in size; note: potency is the fitted concentration of half-maximal effect
# In short: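 Cytotoxicity in qHTS format: luminescent ATP readout from CellTiter-Glo after 24 h compound exposure at 37 C in complete medium. LYMP2-020 lymphoblastoid cells were seeded at 2500/well; concentration-response data fitted to the Hill equation for AC50.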
# [12] = Cell Viability - LYMP2-022 (AID 987); note: nearly all actives have a fitted effect of over 55% in size; note: potency is the fitted concentration of half-maximal effect
# In short: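 Cytotoxicity read as decreased cellular ATP (CellTiter-Glo luminescence, 30 min room temperature) after 24 hours compound exposure of 2500 lymphoblastoid LYMP2-022 cells/well at 37 C. Concentration-response data fitted with standard Hill equation for AC50.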
# [13] = Cell Viability - LYMP2-024 (AID 988); note: nearly all actives have a fitted effect of over 60% in size; note: potency is the fitted concentration of half-maximal effect
# In short: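 Cytotoxicity was taken as a decrease in ATP (CellTiter-Glo luminescence) after 24 hr compound exposure at 37 C of LYMP2-024 lymphoblastoid cells, 2500 cells/well. Concentration-response data were fitted to the Hill equation to give AC50.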
# [14] = qHTS assay for small molecule antagonists of retinoid X receptor alpha signaling (AID 588546; active = well fitted inhibition curve with a large enough effect in the signal ratio, with a control signal flat, not every such curve was filed as active; the % refers to the signal ratio;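 note: cells stimulated with 9-cis-retinoic acid as agonist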); conditions: HEK293T RXRa-UAS-bla, beta-lactamase ratio, antagonist mode; measured here: W530 green channel, cytotoxicity proxy
# In short: (§1)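 Beta-lactamase reporter inhibition, read as CCF4 fluorescence ratio (ex 405, em 460/530 nm) after 2 h at RT. HEK293T UAS-bla cells, 2500/well, were stimulated with 9-cis-RA at 500 or 100 nM final alongside test compound for 18 h at 37 C.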
# [15] = target: Retinoic acid receptor RXR-alpha (Homo sapiens) (UniProt P19793); test: as above; conditions: HEK293T RXRa-UAS-bla, beta-lactamase ratio, antagonist mode
# Chain of Retinoic acid receptor RXR-alpha (Homo sapiens) (P19793 whole entry, looked up): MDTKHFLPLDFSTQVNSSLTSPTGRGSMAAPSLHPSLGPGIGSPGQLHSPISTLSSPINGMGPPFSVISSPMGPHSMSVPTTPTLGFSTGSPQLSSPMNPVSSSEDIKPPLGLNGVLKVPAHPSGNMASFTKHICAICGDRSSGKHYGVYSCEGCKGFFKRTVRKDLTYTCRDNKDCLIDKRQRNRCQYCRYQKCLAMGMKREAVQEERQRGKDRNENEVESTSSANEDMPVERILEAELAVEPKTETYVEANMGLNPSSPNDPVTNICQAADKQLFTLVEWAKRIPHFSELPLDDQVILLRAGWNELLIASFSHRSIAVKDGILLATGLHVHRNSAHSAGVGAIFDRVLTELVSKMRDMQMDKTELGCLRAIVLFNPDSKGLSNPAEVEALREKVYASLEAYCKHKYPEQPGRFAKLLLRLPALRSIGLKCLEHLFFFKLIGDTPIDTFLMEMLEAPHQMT
# In short: as §1
# [16] = target: Thyroid hormone receptor beta (Homo sapiens) (UniProt P10828); test: qHTS assay for small molecule antagonists of thyroid hormone receptor beta signaling (AID 588547; active = well fitted inhibition curve with a large enough effect in the signal ratio, with a control signal flat, not every such curve was filed as active; the % refers to the signal ratio;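 note: cells stimulated with 0.4 nM T3 agonist during compound exposure; series mostly up to about 77 µM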); conditions: TR-UAS-bla HEK293, beta-lactamase ratio, antagonist mode, 18 h
# Chain of Thyroid hormone receptor beta (Homo sapiens) (P10828 whole entry, looked up): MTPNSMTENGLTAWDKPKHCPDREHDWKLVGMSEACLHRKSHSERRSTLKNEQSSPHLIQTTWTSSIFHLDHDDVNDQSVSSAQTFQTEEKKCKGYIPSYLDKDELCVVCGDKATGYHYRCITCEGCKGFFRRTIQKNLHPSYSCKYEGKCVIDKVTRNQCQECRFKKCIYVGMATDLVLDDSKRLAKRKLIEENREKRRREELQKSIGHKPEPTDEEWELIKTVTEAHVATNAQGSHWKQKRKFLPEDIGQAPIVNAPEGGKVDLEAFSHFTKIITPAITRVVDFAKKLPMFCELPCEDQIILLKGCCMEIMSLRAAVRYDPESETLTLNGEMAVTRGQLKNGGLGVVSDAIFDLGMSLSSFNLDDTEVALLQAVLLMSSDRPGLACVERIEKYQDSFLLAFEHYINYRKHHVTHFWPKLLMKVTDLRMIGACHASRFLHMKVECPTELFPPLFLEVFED
# In short: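 TR-UAS-bla GripTite HEK293 cells in 2% charcoal/dextran FBS medium were preincubated 4 h at 37 C, given compound (0.59 nM to 92 uM) plus 0.4 nM T3 (final) for 18 h, then CCF4 for 2 h at RT; Hill fit gave IC50.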
# [17] = qHTS assay for small molecule disruptors of the mitochondrial membrane potential - 5 hr assay (AID 651755; calls by dose curve; note: nearly all actives have a fitted effect of over 40% in size; note: potency is the fitted concentration of half-maximal effect)
# In short: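 Seed HepG2 overnight, add compound, incubate 5 hr at 37C and 5% CO2, stain 30 min with Mito-MPS, then measure monomer (490/535 nm) and aggregate (540/590 nm) fluorescence.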
# [18] = qHTS assay for environmental chemicals that activate the Aryl hydrocarbon Receptor (AhR) signaling pathway (AID 651777); conditions: 1A2-DRE human hepatoma cells, luciferase, 24 h; activation: stronger effect = higher value; note: nearly all actives have a fitted effect of over 15% in size; note: potency is the fitted concentration of half-maximal effect
# In short: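 Concentration–response screening used 1,200 1A2-DRE cells per well, 24 hr compound exposure (37 C, 5% CO2), and One-Glo luminescence as the AhR-driven CYP1A2 reporter signal.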
# [19] = target: Nuclear receptor subfamily 1 group I member 2 (Rattus norvegicus) (UniProt Q9R1A7); test: qHTS assay for small molecule activators of the rat pregnane X receptor (rPXR) signaling pathway (AID 651751; call rule not given here); conditions: rPXR reporter cells, luciferase (One-Glo), 24 h
# Chain of Nuclear receptor subfamily 1 group I member 2 (Rattus norvegicus) (Q9R1A7 whole entry, looked up): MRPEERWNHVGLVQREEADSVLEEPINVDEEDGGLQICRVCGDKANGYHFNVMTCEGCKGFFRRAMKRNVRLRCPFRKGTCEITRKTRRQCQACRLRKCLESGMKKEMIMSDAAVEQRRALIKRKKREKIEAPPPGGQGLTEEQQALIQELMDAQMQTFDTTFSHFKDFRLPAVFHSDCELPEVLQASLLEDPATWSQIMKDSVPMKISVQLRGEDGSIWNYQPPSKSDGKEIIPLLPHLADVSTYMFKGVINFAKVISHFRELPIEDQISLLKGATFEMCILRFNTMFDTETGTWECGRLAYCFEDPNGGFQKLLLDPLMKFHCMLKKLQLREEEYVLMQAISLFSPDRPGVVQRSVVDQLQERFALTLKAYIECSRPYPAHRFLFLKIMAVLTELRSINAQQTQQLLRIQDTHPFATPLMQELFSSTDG
# [20] = MultiTox-Fluor Cytotoxicity Assay - LYMP1-001 - Live Cells (AID 947)
smiles,measurement,setting,value
NC(=O)c1ccc([N+](=O)[O-])cc1,Potency,[1],inactive
same,Potency,[2],inactive
same,Potency,[3],inactive
same,Potency,[4],inactive
same,Potency,[5],inactive
same,Potency,[6],inactive
same,Potency,[7],inactive
same,Potency,[8],inactive
same,Potency,[9],inactive
same,Potency,[10],inactive
same,Potency,[11],inactive
same,Potency,[12],inactive
same,Potency,[13],inactive
same,max response,[14],-6.07%
same,max response,[15],-5.31% (inactive)
same,activity change % (negative = inhibition),[16],-17.4% (inactive)
same,Potency,[17],inactive
same,activation,[18],-1.24% (inactive)
same,max response,[19],-2.18% (inactive)
O=c1[nH]ncc2ccccc12,Potency,[1],inactive
same,Potency,[2],inactive
same,Potency,[20],inactive
same,Potency,[3],inactive
same,Potency,[4],inactive
same,Potency,[5],inactive
same,Potency,[6],inactive
same,Potency,[7],inactive
same,Potency,[8],inactive
same,Potency,[9],inactive
same,Potency,[10],inactive
same,Potency,[11],inactive
same,Potency,[12],inactive
same,Potency,[13],inactive
same,max response,[14],-5.72%
same,max response,[15],13% (inactive)
same,activity change % (negative = inhibition),[16],-18.2% (inactive)
same,Potency,[17],inactive
same,activation,[18],0.167% (inactive)
same,max response,[19],-3.03% (inactive)
C/C=C1/C(=O)C[C@H]2[C@@H]3CCC4=CC(=O)CC[C@]4(C)[C@H]3CC[C@]12C,Potency,[2],50.1 µM (active)
same,Potency,[3],39.8 µM (active)
same,Potency,[4],inactive
same,Potency,[5],inactive
same,Potency,[7],50.1 µM (active)
same,Potency,[10],50.1 µM (active)
same,Potency,[11],39.8 µM (active)
same,Potency,[12],39.8 µM (active)
same,Potency,[13],39.8 µM (active)
same,Potency,[17],inactive
same,activation,[18],1.95% (inactive)
Nc1ccc2c(c1)C(=O)c1ccccc1C2=O,Potency,[20],inactive
same,Potency,[3],inactive
same,Potency,[4],inactive
same,Potency,[5],inactive
same,Potency,[10],inactive
same,Potency,[11],inactive
same,Potency,[13],inactive
same,max response,[14],-11.8% and -6.92%
same,max response,[15],7.8% (inactive) and -4.23% (inactive)
same,activity change % (negative = inhibition),[16],-15.9% (inactive)
same,Potency,[17],1.5 µM (active)
same,Potency,[18],14.1 µM (active) and 44.7 µM (active)
CCCCCCCC/C=C\CCCCCCCC(=O)N(CCO)CCO,Potency,[1],39.8 µM (active)
same,Potency,[2],inactive
same,Potency,[20],inactive
same,Potency,[3],inactive
same,Potency,[4],inactive
same,Potency,[5],inactive
same,Potency,[6],inactive
same,Potency,[7],inactive
same,Potency,[9],inactive
same,Potency,[10],inactive
same,Potency,[11],inactive
same,Potency,[12],inactive
same,Potency,[13],inactive
same,Potency,[17],inactive
same,activation,[18],2.99% (inactive)
same,max response,[19],3.59% (inactive)
CCCCCCCCC1CO1 (configuration not stated),Potency,[1],inactive
same,Potency,[2],inactive
same,Potency,[3],inactive
same,Potency,[4],inactive
same,Potency,[5],inactive
same,Potency,[6],inactive
same,Potency,[7],inactive
same,Potency,[8],inactive
same,Potency,[9],inactive
same,Potency,[10],inactive
same,Potency,[11],inactive
same,Potency,[12],inactive
same,Potency,[13],inactive
same,max response,[14],-6.6%
same,max response,[15],-3.61% (inactive)
same,activity change % (negative = inhibition),[16],2.22% (inactive)
same,Potency,[17],inactive
same,activation,[18],0.826% (inactive)
same,max response,[19],-2.96% (inactive)
CN(C)c1ccc(Cc2ccc(N(C)C)cc2)cc1,Potency,[2],inactive
same,Potency,[20],inactive
same,Potency,[3],inactive
same,Potency,[4],inactive
same,Potency,[5],inactive
same,Potency,[6],inactive
same,Potency,[7],inactive
same,Potency,[8],inactive
same,Potency,[9],inactive
same,Potency,[10],inactive
same,Potency,[11],inactive
same,Potency,[12],inactive
same,Potency,[13],inactive
same,max response,[14],3.74% and -6.02%
same,max response,[15],1.04% (inactive) and -36.9% (inactive)
same,activity change % (negative = inhibition),[16],1.5% (inactive)
same,activation,[18],8.36% (inactive) and 2.98% (inactive)
same,max response,[19],1.5% (inactive) and 4.81% (inactive)
C[Si](C)(C)Cl,Potency,[1],inactive
same,Potency,[2],inactive
same,Potency,[3],inactive
same,Potency,[4],inactive
same,Potency,[5],inactive
same,Potency,[6],inactive
same,Potency,[7],inactive
same,Potency,[8],inactive
same,Potency,[9],inactive
same,Potency,[10],inactive
same,Potency,[11],inactive
same,Potency,[12],inactive
same,Potency,[13],inactive
same,max response,[14],3.42%
same,max response,[15],16.7% (inactive)
same,activity change % (negative = inhibition),[16],-7.14% (inactive)
same,Potency,[17],inactive
same,activation,[18],1.28% (inactive)
same,max response,[19],1.16% (inactive)
CC1=C(/C=C/C(C)=C/C=C/C(C)=C/C=O)C(C)(C)CCC1,Potency,[1],25.1 µM (active)
same,Potency,[2],39.8 µM (active)
same,Potency,[3],50.1 µM (active)
same,Potency,[4],39.8 µM (active)
same,Potency,[5],39.8 µM (active)
same,Potency,[6],39.8 µM (active)
same,Potency,[7],39.8 µM (active)
same,Potency,[8],50.1 µM (active)
same,Potency,[10],63.1 µM (active)
same,Potency,[12],39.8 µM (active)
same,Potency,[13],39.8 µM (active)
same,max response,[14],-0.803%
same,max response,[15],-29.6% (inactive)
same,Potency,[17],inactive
same,activation,[18],4.9% (inactive)
CCCCCCCCOc1ccc(C(=O)O)cc1,Potency,[1],inactive
same,Potency,[2],inactive
same,Potency,[20],inactive
same,Potency,[3],inactive
same,Potency,[4],inactive
same,Potency,[5],inactive
same,Potency,[6],inactive
same,Potency,[7],inactive
same,Potency,[8],inactive
same,Potency,[9],inactive
same,Potency,[10],inactive
same,Potency,[11],inactive
same,Potency,[12],inactive
same,Potency,[13],inactive
same,max response,[14],-3.84%
same,max response,[15],-6.4% (inactive)
same,activity change % (negative = inhibition),[16],10% (inactive)
same,Potency,[17],inactive
same,activation,[18],8.38% (inactive)
same,max response,[19],13.3% (inactive)
O=C(Cl)c1ccc([N+](=O)[O-])cc1,Potency,[1],inactive
same,Potency,[2],inactive
same,Potency,[20],inactive
same,Potency,[3],inactive
same,Potency,[4],inactive
same,Potency,[6],inactive
same,Potency,[7],inactive
same,Potency,[8],inactive
same,Potency,[9],inactive
same,Potency,[10],inactive
same,Potency,[11],inactive
same,Potency,[12],inactive
same,Potency,[13],inactive
same,max response,[14],-4.54%
same,max response,[15],11.8% (inactive)
same,activity change % (negative = inhibition),[16],12% (inactive)
same,Potency,[17],inactive
same,max response,[19],-6.29% (inactive)
C/C=C/C=C/C=O,Potency,[2],39.8 µM (active)
same,Potency,[20],inactive
same,Potency,[4],31.6 µM (active)
same,Potency,[5],39.8 µM (active)
same,Potency,[6],39.8 µM (active)
same,Potency,[7],31.6 µM (active)
same,Potency,[8],39.8 µM (active)
same,Potency,[10],39.8 µM (active)
same,Potency,[11],31.6 µM (active)
same,Potency,[12],25.1 µM (active)
same,Potency,[13],25.1 µM (active)
same,Potency,[17],inactive
same,activation,[18],0.0819% (inactive)
same,max response,[19],-0.0021% (inactive)
Cc1cc(=O)oc2cc(O)cc(O)c12,Potency,[1],inactive
same,Potency,[2],inactive
same,Potency,[20],inactive
same,Potency,[3],inactive
same,Potency,[4],inactive
same,Potency,[5],inactive
same,Potency,[6],inactive
same,Potency,[7],inactive
same,Potency,[8],inactive
same,Potency,[9],inactive
same,Potency,[10],inactive
same,Potency,[11],inactive
same,Potency,[12],inactive
same,Potency,[13],inactive
same,activation,[18],8.78% (inactive)
same,max response,[19],-2.67% (inactive)
